The results in this text go back to PubChem BioAssay AID995 (National Center for Advancing Translational Sciences (NCATS), 2007).

Each structure is given as a SMILES string. Screen size: about 72,000 compounds; about 710 (0.99%) were called active. Inconclusive results (about 7%) are left out. Shown is part of a subset that was picked to be rich in actives. A call without a number means that no potency is given here. Unmarked numbers belong to inactive results. The call rests on the fitted dose curve; in most records, active means well fitted inhibition curve with a large enough effect; inconclusive means small, poorly fitted or top-dose-only effect; inactive means no such curve, though single readings can be large or run the other way.
Potency means the concentration at half of the fitted maximal effect.

The nature of this test: qHTS Assay for Inhibitors of the ERK Signaling Pathway using a Homogeneous Screening Assay. Further: nearly all actives have a fitted effect of over 55% in size. As to conditions: HEK293-V1b, vasopressin-stimulated pERK AlphaScreen; series mostly up to 57.5 µM. An excerpt:
qHTS Assay for Inhibitors of the ERK Signaling Pathway using a Homogeneous Screening Assay; further: nearly all actives have a fitted effect of over 55% in size
NIH Chemical Genomics Center [NCGC]
NIH Molecular Libraries Screening Centers Network [MLSCN]
Assay Submitter (PI): Dr. Wei Zheng, NCGC/NIH
The Ras/extracellular-signal-regulated kinase (ERK) mitogen activated protein (MAP) kinase signaling pathway (ERK1/2 cascade) plays is a key role in transmitting signals from the cell surface to the nucleus (Nishida and Gotoh 1993; Chang and Karin, 2001). The cascade is initiated by the small G-protein Ras, which recruits Raf […], where activation occurs. Alternatively, this pathway can be activated by elevating intracellular cAMP.
Activation of the ERK pathway is essential in increased cell division and cell survival. Sustained and constitutive activation of the ERK pathway, however, has been linked to uncontrolled cell proliferation, increased cell survival, and tumor progression. Thus, the ERK has been as an attractive target for cancer chemotherapy in the past few years (Sebolt-Leopold and Herrera, 2004). Given its physiological and pathological importance, assessment of ERK phosphorylation has been broadly performed in both basic research and drug discovery. Most assays for the measurement of ERK phosphorylation use the antibody-based detection methods, such as western blot and ELISA. These assays require multiple reagent additions with cell wash steps and are not suitable for high throughout screening.
The current cell-based ERK phosphorylation assay was performed using AlphaScreen platform. AlphaScreen is a two bead-based proximity-dependent chemical energy transfer luminescent assay platform. The assay reagents (ERK SureFire(TM) kit) were supplied from TGR BioSciences (Australia). In the presence of specific antibodies, phosphorylated ERK will bring "donor" and "acceptor" beads to a proximity range (<200 nm), and subsequently lead a chemical luminescent reaction upon exciting donor beads with 680 nm laser. To exclude the assay-related false positives, we used a biotinylated rabbit IgG to perform counter-screen. The biotinylated antibody mimics the phosphorylated ERK1/2 for bringing streptavidin coated beads and protein-A coated beads to a proximity range for the AlphaScreen detection.
NCGC Assay Protocol Summary:
HEK293 cells stably expressing type-1 vasopressin receptor (V1b) were maintained in DMEM medium (Invitrogen, Carlsbad, CA) at 37C under a humidified atmosphere containing 5% CO2 and 95% air. The medium contained 10% FBS, 2 mM L-glutamine, non-essential amino acid, pyruvate and 50 U/ml penicillin and 50 ug/ml streptomycin (Invitrogen). The aliquots of frozen cells were stored at -135C and used for the compound screening. All compounds were screened as titrations from 0.6 nM to 46 uM final concentration. Vasopressin was used to stimulate the ERK phosphorylation pathway. The ERK phosphorylation in cells was determined using an AlphaScreen assay kit provided by PerkinElmer. Data were normalized to the controls for basal activity (DMSO only) and 100% activation (25 nM vasopressin). AC50 values were determined from concentration-response data modeled with the standard Hill equation.
(1) Seed 4 ul/well of resuspended frozen HEK293 cells containing 2000 cells in white 1536-well plates for overnight with 1% FBS at 37C under a humidified atmosphere containing 5% CO2 and 95% air.
(2) Add 23 nL compounds in DMSO solution. The final titration was 0.6 nM to 46 uM.
(3) Incubate at 37C for 30 min.
(4) Dispense 0.5uL vasopressin (25 nM in final)
(5) Incubate at 37C for 5 min.
(6) Dispense 0.5uL of 1:2 diluted 5x lysis buffer.
(7) Incubate at 37C for 10 min.
(8) Dispense 1.5uL of mixture of activation buffer and reaction buffer with AlphaScreen beads (streptavidin donor beads and protein-A acceptor beads, 10 ng/well for each).
(9) Incubate at room temperature for 5 hr.
(10) Detect the assay plate in an EnVision plate reader (PerkinElmer) using the AlphaScreen detection mode.
[…]
A general note: qHTS replaces the single test concentration by a dilution series.
`CSC1=NP(=S)(SC)N(C)c2nc3n(c21)CCC3` (stereo not given): the Potency was 15.8 µM (active).
Consider `C[N+]1(C)C2CC(OC(=O)C(CO)c3ccccc3)CC1[C@@H]1O[C@H]21` (stereo not given in full), for which the Potency entry is “inactive”.
On the same count and under the same terms, the result for `CN1[C@@H]2CC[C@H]1CC(NC(=O)c1nn(C)c3ccccc13)C2` (stereo not given in full) reads “inactive”; that for `COC1CC(OC2CC[C@@]3(C=O)C4CC[C@]5(C)C(C6=CC(=O)OC6)CC[C@@]5(O)C4CC[C@]3(O)C2)OC(C)C1O` (stereo not given in full), “inactive”.
Turning to `CNC(C)[C@@H](O)c1ccccc1` (stereo not given in full), the Potency result is “inactive”.
In the case of `C[C@]12CC[C@H](O)CC1=CC[C@@H]1[C@H]2CC[C@]2(C)C(=O)CC[C@H]12`, the Potency result is “inactive”.
With `CC(C)(Cc1c[nH]c2ccc(Cl)cc12)NCCOc1ccccc1OCC1CC1`, the Potency is 39.8 µM (active).
As to `Clc1cccc(Cl)c1Cl`, the Potency result was “inactive”.
For the molecule `BrC1C(Br)C(Br)C(Br)C(Br)C1Br` (stereo not given), the Potency entry is “inactive”.
Regarding `CN1[C@@H]2CC[C@H]1CC(OC(=O)c1cc(Cl)cc(Cl)c1)C2` (stereo not given in full), the Potency result was “inactive”.
On to `C[C@H](CCC(=O)O)[C@H]1CC[C@@H]2[C@H]3CC[C@H]4C[C@H](O)CC[C@@]4(C)[C@@H]3CC[C@@]21C`, for which the activity, negative = inhibition is -8.67% [at 11.5 µM].
For the molecule `N#Cc1c(Cl)c(Cl)c(Cl)c(C#N)c1Cl`, the Potency was 2 µM (active).
Still for that read-out and setting: the result for `CC(C)C(N)C(=O)OCCOCn1cnc2c(=O)[nH]c(N)nc21` (stereo not given) reads “inactive”; that for `O=[N+]([O-])c1ccc(Cl)c(Cl)c1`, “inactive”; that for `CNCC[C@H](Oc1ccc(C(F)(F)F)cc1)c1ccccc1`, “inactive”.
